Growth data for eight molecules are collected here from PubChem BioAssay (NCI).

Compounds without any hit were thinned out: in the full panel of roughly 83,000, 20% have a hit.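 Activity criterion: percent growth below 10, measured after cells in 96-well plates were exposed to a single compound concentration for 48 hours.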 A number with no mark means an inactive call. Calls of active or inactive are those of the source.

What all share (test): NCI-60 one-dose screen, 48 h (100 = growth as untreated, 0 = no growth, -100 = all killed)
What all share (settings): 10 µM unless noted

For experiment [1], the system named is HCT-15 colon.
Experiment [2] deals with HT29 colon.
Experiment [3] concerns SNB-75 CNS.
The test system of experiment [4] is SNB-19 CNS.
Experiment [5] has as its system U251 CNS.
Experiment [6] relates to PC-3 prostate.
Experiment [7] has as its system UACC-62 melanoma.
The subject of experiment [8] is LOX IMVI melanoma.
Experiment [9] relates to SK-MEL-28 melanoma.
The subject of experiment [10] is SK-MEL-2 melanoma.
In experiment [11] the test system is EKVX NSCLC.
Experiment [12] deals with SN12C renal.
Experiment [13] has as its system UO-31 renal.
Experiment [14] deals with TK-10 renal.
The test system of experiment [15] is ACHN renal.
The test system of experiment [16] is CAKI-1 renal.
Experiment [17] concerns A498 renal.
The subject of experiment [18] is CCRF-CEM leukemia.
The subject of experiment [19] is MOLT-4 leukemia.
Experiment [20] deals with SK-MEL-5 melanoma.

As to `CCNC(=O)N1CCc2cc(OC)c(OCCc3ccc(OC)nc3)cc2C1c1ccc(C)cc1C` (configuration not stated), the growth in experiment [1] was 6.9% (active); in [2], 1.6% (active); in experiment [3], 45.8%; in experiment [4], 25.7%; in experiment [5] it was 11.1%; in [6], 26.8%. Moreover, the growth in experiment [7] is 25.6%; in experiment [8], 3.95% (active); in experiment [9], 41.5%; in experiment [10] it was 1.68% (active); in experiment [11], 39.3%; in [12], 30.5%. For the same molecule, the growth in [13] was 28.5%; in experiment [14] it was 44.8%; in experiment [15] it was 25%; in experiment [16], 18.1%; in experiment [17], -12.2% (active); in [18], 27%. For the same molecule, the growth in experiment [19] was 22.6%.
In the case of `C#Cc1ccc(C(=O)NCc2ccc(/C=C/C(=O)c3nccn3C)cc2)cc1`, the growth was 2.77% (active) in experiment [1]; 8.87% (active) in experiment [2]; 67.3% in experiment [3]; 16.9% in [4]; 17.3% in [5]; 30.7% in [6]. Besides, the growth is 21% in [7]; -74.8% (active) in experiment [8]; 48.8% in experiment [9]; 87% in [10]; 36.4% in experiment [11]; 14.8% in [12]. For the same molecule, the growth in [13] was 29.3%; in [14], 45.1%; in experiment [15], 21.6%; in experiment [16], 43.2%; in experiment [17], 38.1%; in [19], 1.15% (active).
Regarding `CN1CCN(Cc2ccc(NC(=O)c3cncc(C#Cc4cnn5cccnc45)c3)cc2C(F)(F)F)CC1`, the growth in [1] is 4.11% (active); in experiment [2] it was 17.5%; in [3], 62.4%; in [4] it was 29%; in [5], 36.2%; in experiment [6] it was 30.8%. For the same molecule, the growth in experiment [20] is 17.7%; in experiment [7], 23.8%; in experiment [8], -33.3% (active); in experiment [11] it was 46.6%; in experiment [12], 8.93% (active); in experiment [13], 22.3%. Also, the growth in experiment [14] is 32.8%; in [15] it was 11.2%; in experiment [16], 21.6%; in experiment [18] it was 2.51% (active); in experiment [19], 6.57% (active).
As for `O=C(Nc1ccc2c(ccn2Cc2ccccn2)c1)c1ccnnc1`, the growth in [1] was 111%; in experiment [2] it was 103%; in [3], 56%; in [4] it was 102%; in [5] it was 108%; in experiment [6], 91.4%. Besides, the growth in experiment [7] is 86.3%; in experiment [8] it was 101%; in [9], 108%; in [10], 102%; in experiment [11], 75.6%; in experiment [12], 70.2%. Further, the growth in experiment [13] is 58.8%; in [14] it was 60.2%; in experiment [15], 97.3%; in [16], 65.9%; in [17], 56.8%; in experiment [19], 115%.
As to `ClC(Cl)c1nc(-c2ccco2)n2nc(-c3ccccc3)cc2n1`, the growth is 12.8% in [1]; 0.803% (active) in experiment [2]; 88.5% in experiment [3]; 8.35% (active) in [4]; -0.0523% (active) in experiment [5]; 1.66% (active) in experiment [6]. Besides, the growth in [20] is 98.1%; in experiment [7], 40.7%; in experiment [8] it was 98.2%; in experiment [10] it was 89.6%; in experiment [11], 4.01% (active); in [13], 35.3%. The growth in [14] was 20.3%; in [15] it was -23.9% (active); in [16], -19.1% (active); in experiment [17], -7.32% (active); in experiment [18], 89.8%; in experiment [19], 66.6%.
`CN(Cc1ccccc1)S(=O)(=O)/N=C1\NC(=O)NC1=C(Cl)Cl`: the growth in experiment [1] was -69% (active); in [2] it was 48%; in experiment [3], 107%; in experiment [4] it was 68.6%; in [5] it was 18.8%; in [6] it was 35.6%. The growth in experiment [20] was 95.7%; in experiment [7], 62.2%; in [8] it was -84.5% (active); in experiment [10] it was 87.8%; in [11], 86.2%; in experiment [12], 18.4%. The growth in [13] was 93.3%; in [14] it was 44.1%; in experiment [15], -90.8% (active); in experiment [16], 86.8%; in experiment [17], 70.8%; in experiment [18], -12.8% (active). The growth in [19] is 10.3%.
Consider `N#Cc1c(-c2cccs2)cc(-c2cnccn2)nc1SCC(=O)Nc1ccc(Br)cc1`, for which the growth in experiment [1] was 82.9%; in experiment [2], 90.9%; in [3], 50.6%; in [4], 69.4%; in [5], 83%; in [6], 86.9%. Also, the growth in experiment [7] was 78.9%; in [8], 53.3%; in experiment [9] it was 89.7%; in experiment [10], 106%; in [11], 57.6%; in experiment [12], 87.7%. The growth was 58.4% in experiment [13]; 83% in experiment [14]; 64.5% in experiment [15]; 64.4% in experiment [16]; 6.18% (active) in experiment [17]; 83.4% in experiment [18]. In addition, the growth in [19] was 89.5%.
In the case of `CCOC(=O)C(=O)/C(=C\c1ccc(Cl)cc1)C(=O)N1C(=S)NC(=O)C1CC(C)C` (configuration not stated), the growth in experiment [1] is 92.8%; in experiment [2] it was 108%; in experiment [3], 101%; in experiment [4], 99.1%; in experiment [5] it was 101%; in [6] it was 93.6%. In addition, the growth in [7] was 91.5%; in experiment [8], 112%; in experiment [9] it was 95.1%; in experiment [10] it was 112%; in [11], 91%; in experiment [12], 96.9%. The growth in experiment [13] was 86.1%; in experiment [14], 135%; in experiment [15] it was 99.5%; in experiment [16], 91.3%; in experiment [17], 102%; in [18] it was 91.2%. Further, the growth in [19] was 98.4%.
